From article PMC5540273 (PLoS ONE, 2017)
Values joined by “and” are separate entries in the source; they are usually repeats but may differ in a detail not shown here. Equal entries are not always repeated. Where two headings read alike, the source gives them in different places.

Key:
[1] = tested on: KIT-autoinhibited; conditions: concentration: 1 μM, replicates: in singlicate, n = 1
[2] = tested on: KIT; conditions: concentration: 1 μM, replicates: in singlicate, n = 1
[3] = tested on: LATS1; conditions: concentration: 1 μM, replicates: in singlicate, n = 1
[4] = tested on: LATS2; conditions: concentration: 1 μM, replicates: in singlicate, n = 1
[5] = tested on: LCK; conditions: concentration: 1 μM, replicates: in singlicate, n = 1
[6] = tested on: LIMK1; conditions: concentration: 1 μM, replicates: in singlicate, n = 1
[7] = tested on: LIMK2; conditions: concentration: 1 μM, replicates: in singlicate; n = 1
[8] = tested on: T1, LKB1; conditions: concentration: 1 μM, replicates: in singlicate, n = 1
T1 construct: gene STK11

[9] = tested on: T2, LOK; conditions: concentration: 1 μM, replicates: in singlicate, n = 1
T2 construct: gene STK10

[10] = tested on: LRRK2; conditions: concentration: 1 μM, replicates: in singlicate, n = 1
[11] = tested on: LTK; conditions: concentration: 1 μM, replicates: in singlicate, n = 1
[12] = tested on: LYN; conditions: concentration: 1 μM, replicates: in singlicate, n = 1
[13] = tested on: T3, LZK; conditions: concentration: 1 μM, replicates: in singlicate, n = 1
T3 construct: gene MAP3K13

[14] = tested on: MAK; conditions: concentration: 1 μM, replicates: in singlicate, n = 1
[15] = tested on: MAP3K15; conditions: concentration: 1 μM, replicates: in singlicate, n = 1
[16] = tested on: MAP3K1; conditions: concentration: 1 μM, replicates: in singlicate; n = 1
[17] = tested on: MAP3K2; conditions: concentration: 1 μM, replicates: in singlicate, n = 1
[18] = tested on: MAP3K3; conditions: concentration: 1 μM, replicates: in singlicate, n = 1
[19] = tested on: MAP3K4; conditions: concentration: 1 μM, replicates: in singlicate, n = 1
[20] = tested on: MAP4K2; conditions: concentration: 1 μM, replicates: in singlicate, n = 1
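Further: KINOMEscan kinase panel screen.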

Cc1c(Cn2c(C)nn3c(=O)cc(N4CCOC(C)C4)nc23)cccc1C(F)(F)F (stereo not drawn) [GSK2344444]
%Inh [1]: 4%
%Inh [2]: 1%
%Inh [3]: 0%
%Inh [4]: 0%
%Inh [5]: 20%
%Inh [6]: 0%
%Inh [7]: 11%
%Inh [8]: 0%
%Inh [9]: 0%
%Inh [10]: 25%
%Inh [11]: 0%
%Inh [12]: 0%
%Inh [13]: 0%
%Inh [14]: 15%
%Inh [15]: 10%
%Inh [16]: 16%
%Inh [17]: 9%
%Inh [18]: 0%
%Inh [19]: 0%
%Inh [20]: 0%

CNc1ncnc2[nH]ncc12 [SKF-18355]
%Inh [1]: 20%
%Inh [2]: 18%
%Inh [3]: 0%
%Inh [4]: 0%
%Inh [5]: 6%
%Inh [6]: 0%
%Inh [7]: 0%
%Inh [8]: 38%
%Inh [9]: 0%
%Inh [10]: 0%
%Inh [11]: 0%
%Inh [12]: 0%
%Inh [13]: 27%
%Inh [14]: 2%
%Inh [15]: 0%
%Inh [16]: 2%
%Inh [17]: 14%
%Inh [18]: 0%
%Inh [19]: 0%
%Inh [20]: 0%

O=c1cc(N2CCOCC2)nc2n(Cc3cccc(C(F)(F)F)c3)ccn12 [GSK2297543]
%Inh [1]: 2%
%Inh [2]: 13%
%Inh [3]: 0%
%Inh [4]: 0%
%Inh [5]: 22%
%Inh [6]: 0%
%Inh [7]: 7%
%Inh [8]: 10%
%Inh [9]: 0%
%Inh [10]: 0%
%Inh [11]: 16%
%Inh [12]: 0%
%Inh [13]: 0%
%Inh [14]: 31%
%Inh [15]: 0%
%Inh [16]: 5%
%Inh [17]: 10%
%Inh [18]: 0%
%Inh [19]: 13%
%Inh [20]: 0%

Cc1nnc(-c2ccc3occ(-c4ccc(C(C)O)cc4)c3c2)o1 (stereo not drawn)
%Inh [1]: 0%
%Inh [2]: 11%
%Inh [3]: 15%
%Inh [4]: 12%
%Inh [5]: 2%
%Inh [6]: 29%
%Inh [7]: 0%
%Inh [8]: 7%
%Inh [9]: 4%
%Inh [10]: 4%
%Inh [11]: 0%
%Inh [12]: 18%
%Inh [13]: 0%
%Inh [14]: 0%
%Inh [15]: 0%
%Inh [16]: 10%
%Inh [17]: 3%
%Inh [18]: 19%
%Inh [19]: 9%
%Inh [20]: 20%

O=c1cc(N2CCOCC2)nc2n(Cc3cccc(F)c3)ccn12 [GSK2297430]
%Inh [1]: 0%
%Inh [2]: 10%
%Inh [3]: 0%
%Inh [4]: 0%
%Inh [5]: 23%
%Inh [6]: 9%
%Inh [7]: 5%
%Inh [8]: 0%
%Inh [9]: 0%
%Inh [10]: 31%
%Inh [11]: 68%
%Inh [12]: 0%
%Inh [13]: 0%
%Inh [14]: 21%
%Inh [15]: 0%
%Inh [16]: 17%
%Inh [17]: 0%
%Inh [18]: 0%
%Inh [19]: 10%
%Inh [20]: 0%

Nc1nccc(-c2c(-c3ccc(F)cc3)ncn2C2CCN(CC(F)(F)F)CC2)n1 [SB-236560]
%Inh [1]: 11%
%Inh [2]: 0%
%Inh [3]: 0%
%Inh [4]: 69%
%Inh [5]: 0%
%Inh [6]: 5%
%Inh [7]: 0%
%Inh [8]: 0%
%Inh [9]: 2%
%Inh [10]: 0%
%Inh [11]: 100%
%Inh [12]: 13%
%Inh [13]: 7%
%Inh [14]: 29%
%Inh [15]: 0%
%Inh [16]: 0%
%Inh [17]: 0%
%Inh [18]: 0%
%Inh [19]: 0%
%Inh [20]: 0%

O=C(NCCNc1ccnc(Nc2ccc(F)cc2)n1)Nc1ccccc1F [GSK1379880]
%Inh [1]: 0%
%Inh [2]: 48%
%Inh [3]: 0%
%Inh [4]: 0%
%Inh [5]: 15%
%Inh [6]: 0%
%Inh [7]: 0%
%Inh [8]: 0%
%Inh [9]: 0%
%Inh [10]: 0%
%Inh [11]: 0%
%Inh [12]: 0%
%Inh [13]: 0%
%Inh [14]: 0%
%Inh [15]: 14%
%Inh [16]: 0%
%Inh [17]: 0%
%Inh [18]: 0%
%Inh [19]: 29%
%Inh [20]: 0%

Nc1nc(-c2ccc3c(N)n[nH]c3c2)cc(N2CCCC2)n1 [GSK2227430]
%Inh [1]: 0%
%Inh [2]: 12%
%Inh [3]: 0%
%Inh [4]: 5%
%Inh [5]: 0%
%Inh [6]: 0%
%Inh [7]: 3%
%Inh [8]: 1%
%Inh [9]: 0%
%Inh [10]: 0%
%Inh [11]: 0%
%Inh [12]: 0%
%Inh [13]: 0%
%Inh [14]: 27%
%Inh [15]: 0%
%Inh [16]: 0%
%Inh [17]: 0%
%Inh [18]: 0%
%Inh [19]: 0%
%Inh [20]: 0%

Cl.Cl.Cl.Fc1ccc(-c2ncn(C3CCNCC3)c2-c2ccnc(Nc3ccccc3)n2)cc1 [SB-238039]
%Inh ([1]; 1 µM): 2% and 0%
%Inh ([2]; 1 µM): 12% and 0%
%Inh ([3]; 1 µM): 17% and 16%
%Inh ([4]; 1 µM): 0% and 12%
%Inh ([5]; 1 µM): 69% and 32%
%Inh ([6]; 1 µM): 13% and 0%
%Inh [7]: 0%
%Inh ([8]; 1 µM): 55% and 23%
%Inh ([9]; 1 µM): 35% and 2%
%Inh ([10]; 1 µM): 27% and 0%
%Inh ([11]; 1 µM): 27% and 37%
%Inh ([12]; 1 µM): 42% and 15%
%Inh ([13]; 1 µM): 0% and 7%
%Inh ([14]; 1 µM): 3% and 41%
%Inh ([15]; 1 µM): 0% and 4%
%Inh [16]: 0%
%Inh ([17]; 1 µM): 63% and 27%
%Inh ([18]; 1 µM): 69% and 98.9%
%Inh ([19]; 1 µM): 2% and 0%
%Inh ([20]; 1 µM): 36% and 7%
